Measured values from PubChem BioAssay AID624404 (Broad Institute, 2012).
About 710 (39%) of roughly 1,800 compounds were called active. About 28% were inconclusive and are not listed. These entries were drawn from the full list. Measured potencies and affinities stand elsewhere. A number with no mark means an inactive call.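 Rule for the calls: active = luciferase signal rise whose fitted curve crosses a set activity limit at or below the top valid tested dose; inconclusive = flat fit with 30 to 70% rise, or poor fit; inactive = signal falling, flat within 30%, or crossing above top dose.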

test: reporter signal increase, D54 LucT cells – cell-based, luminescence, cherry pick, counter-screen for N-linked glycosylation inhibitor project, dose response (AID 624404); details: D54 LucT luciferase reporter counterscreen, 24 h; series mostly up to 19.5 µM; activity increase (luciferase signal): at the top concentration;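 note: 0% = median neutral control signal and 100% = twice that signal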

| Compound | activity increase (luciferase signal) |
| --- | --- |
| CN(C)c1ccc(CNC(=O)C2(C)Cc3c(-c4ccc5c(c4)OCO5)ccnc3O2)cc1 (stereo unspecified) | 37% |
| CC1=C([N+](=O)[O-])C(c2ccccc2)C2=C(N1)c1ccccc1C2=O (stereo unspecified) | 10.1% |
| CCCCCCCCn1c2c(c(=N)c3c1CCC3)CCCC2 | -57.8% |
| COc1cc(/C=N\NC(=O)c2sc(N)nc2C)cc(OC)c1OC | 15.9% |
| C#CC[N+](C)(C)CCCCCCCCCCCC | 37.5% |
| CCc1ccc(Nc2n[n+](-c3ccccc3)c(-c3ccc(N(CC)CC)cc3)s2)cc1 | -3.22% |
| CN(Cc1ccc(Cl)s1)C(=O)CCl | 1.46% |
| COC(=O)CNC(c1ccccc1)c1cc(Br)ccc1NC(=O)CCN1CCOCC1 (stereo unspecified) | 8.3% |
| NS(=O)(=O)c1cc(C(=O)NCCOc2ccccc2)c(Cl)cc1Cl | 43.3% |
| COc1ccc(OC(=O)N2C/C(=C/c3ccccc3)C(=O)/C(=C\c3ccccc3)C2)cc1 | -32.7% |
| COc1ccc(/C=C/C(=O)c2ccc3c4c(cccc24)CC3)cc1 | 8.97% |
| COc1ccc(C=CC(=O)c2ccc(OC)c(OC)c2O)cc1OC | 14.6% |
| COc1cc(/C=C/C(=O)c2ccc(Cl)s2)cc(OC)c1O | 3.5% |
| O=CC1=C(c2ccccc2)Oc2ccccc2O1 | -21% |
| Nc1nonc1-c1nc2ccccc2n1Cc1ccccc1 | 30% |
| Cc1noc2ncnc(Sc3ccc(Br)cc3)c12 | 15.6% |

| Compound | activity increase (luciferase signal) |
| --- | --- |
| COc1cc(O)c(C(=O)/C=C/c2ccccc2)c(OC)c1 | 49% |
| COc1ccc(C=CC(=O)c2c(OC)cc(OC)c(OC)c2O)cc1 | -20.6% |
| CCOC(=O)C(=Cc1ccc(-c2ccsc2C(=O)OC)o1)C(=O)OCC | 24.1% |
| Oc1cc(NCc2ccc(Cl)cc2)cc2cccnc12 | -33.2% |
| COc1cc(CNc2ccc(O)cc2)cc(Br)c1OCc1ccccc1 | 23.2% |
| CCOc1ccc(-n2c(C)cc(C(=O)CCl)c2C)cc1 | -6.33% |
| CC(=O)n1cc(/C=N/NC(=O)c2sc(C)nc2C)c2ccccc21 | 65.5% |
| COc1ccc(Nc2c3ccccc3nc3ccccc23)cc1 | -37.8% |
| COCCOC(=O)c1[nH]c2c(c1C)C(=O)CC(c1ccco1)C2 (stereo unspecified) | 34.5% |
| CN(C)CCCNc1cc(-c2ccccc2)nc2cc(-c3cccc(F)c3)nn12 | 28.9% |
| CCCCCC[n+]1ccccc1/C=C/c1ccc(N(C)C)cc1 | -64.3% |
| CCN(CC)S(=O)(=O)c1ccc(-c2nnc(SCC(=O)N3CCc4ccccc43)o2)cc1 | 39% |
| Cc1ccc(Oc2ccc(S(=O)(=O)N3CCOCC3)cc2C(N)=O)c(-n2nc3ccccc3n2)c1 | -17.3% |
| O=C(c1ccc(Cl)cc1)C(CN1CCCCC1)c1ccccc1 (stereo unspecified) | -90.7% |
| Nc1ccc2nc(-c3ccccc3)c(-c3ccccc3)nc2c1 | 4.94% |
